Source: PubChem BioAssay
SMN2 splice enh – qHTS Assay for Enhancers of SMN2 Splice Variant Expression. HEK293 SMN2-luciferase splicing reporter, luminescence, 30-36 h. Potency, µM (titrated, usually from 46.1 µM), for inactives: at the top dose activity change, positive = activation, actives largely listed as activators. actives 2.8% (n = 210,000). AID 1458, 2008; note: % of control where 0% means no effect; nearly all actives have a fitted effect of over 55% in size
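HEK293 cells carry an SMN2 […]–luciferase reporter in which exon 7 inclusion puts luciferase in frame. Cells were plated 10-12 h before compound addition, then incubated 30-36 h at 37C. ONE-Glo luminescence was read; sodium butyrate at 4.5 mM final served as control.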
NPC1 promoter act – qHTS Assay for NPC1 Promoter Activators; Huh7 NPC1 promoter luciferase reporter, 24 h; Potency, µM (doses to about 9.22 µM), for the others: at the highest dose activation, actives largely listed as activators; actives 2.4% (n = 320,000); note: % of control where 0% means no effect; nearly all actives have a fitted effect of over 60% in size
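Luminescence from an NPC1 promoter-driven luciferase reporter in stably transfected Huh7 cells was measured after 24 h compound treatment at 37 °C, followed by 10 min ambient incubation with luciferase detection reagent.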
Rab9 prom act – qHTS Assay for Rab9 Promoter Activators; Huh7 Rab9 promoter-luciferase reporter, luminescence, 24 h; Potency, µM (titrated, usually from 9.22 µM), for inactives: at the top dose activation, negative = inhibition, actives largely listed as activators; actives 2.8% (n = 320,000); note: % of control where 0% means no effect; nearly all actives have a fitted effect of over 60% in size
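Measured in stably transfected Huh7 cells bearing a Rab9 promoter–luciferase construct: 24 h compound treatment at 37 °C, followed by luminescence detection.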
FLuc counter – qHTS profiling assay for firefly luciferase inhibitor/activator using purifed enzyme and Km concentrations of substrates (counterscreen for miR-21 project); AID 588342, 2011; Potency, µM (series often up to 57.5 µM), inactives show top-dose activity change, negative = inhibition, actives largely listed as inhibitors; purified FLuc, Km substrates, luminescence inhibition; Luciferin 4-monooxygenase (Photinus pyralis), P08659; actives 6.9% (n = 360,000);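 note: plate controls were vehicle for no effect and reference inhibitor for full effect; nearly all actives have a fitted effect of over 55% in size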
Target sequence (P08659 whole entry, looked up): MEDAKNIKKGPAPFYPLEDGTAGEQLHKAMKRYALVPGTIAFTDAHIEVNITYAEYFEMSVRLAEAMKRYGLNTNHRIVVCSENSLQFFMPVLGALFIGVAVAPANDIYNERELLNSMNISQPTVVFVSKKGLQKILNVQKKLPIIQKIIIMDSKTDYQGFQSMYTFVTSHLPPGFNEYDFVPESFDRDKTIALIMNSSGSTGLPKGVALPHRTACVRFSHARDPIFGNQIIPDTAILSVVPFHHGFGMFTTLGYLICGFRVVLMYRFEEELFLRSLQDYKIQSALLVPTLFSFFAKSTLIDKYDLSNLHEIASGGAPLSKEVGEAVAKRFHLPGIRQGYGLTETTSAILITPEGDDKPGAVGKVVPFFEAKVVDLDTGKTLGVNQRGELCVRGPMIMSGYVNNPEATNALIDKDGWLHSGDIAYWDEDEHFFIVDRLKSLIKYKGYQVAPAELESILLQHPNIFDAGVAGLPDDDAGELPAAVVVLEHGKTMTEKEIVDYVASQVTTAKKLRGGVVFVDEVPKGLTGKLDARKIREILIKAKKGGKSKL
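Purified P. pyralis luciferase, 10 nM final, with Km-level 10 uM D-luciferin and 10 uM ATP in 50 mM Tris acetate pH 7.5, 10 mM Mg acetate, 0.01% Tween-20, 0.05% BSA; 6-point qHTS titration about 60 µM downward; luminescence read.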
ELG1 genotoxic – qHTS screen for small molecules that induce genotoxicity in human embryonic kidney (HEK293T) cells expressing luciferase-tagged ELG1. Potency, µM (top dose mostly 46 µM), for the others: at the top dose activity change, positive = activation, usual class: activators. HEK293T ELG1-luciferase reporter, luminescence, 16 h. AID 504466, 2011. actives 1.3% (n = 330,000); note: % of control where 0% means no effect; nearly all actives have a fitted effect of over 60% in size
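Luminescence read-out: rising ELG1-luciferase signal, reflecting elevated ELG1 protein under genetic stress, flags genotoxic compounds. Cells were treated for 16 hr at 37 °C before ONE-Glo detection.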
ELG1 DNA repair – qHTS screen for small molecules that inhibit ELG1-dependent DNA repair in human embryonic kidney (HEK293T) cells expressing luciferase-tagged ELG1 | HEK293T ELG1-luciferase reporter, luminescence, 16 h; DNA damage induced by 5-fluorouridine | Potency, µM (highest dose often 46.1 µM), for inactives: at the highest dose activity change, negative = inhibition, hits mostly inhibitors | actives 2.3% (n = 330,000) | AID 504467, 2011; note: % is set by controls: 0 for no effect and ±100 for the full control effect; nearly all actives have a fitted effect of over 55% in size
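Reporter activity after DNA damage by 5-fluorouridine is monitored. Compound-treated cells incubate 16 hr at 37 °C, then ONE-Glo is added for 30 min before luminescence reading.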
* hit, by the source's call; [ ] = remark or other dose. Sampled rows, rich in hits. Any-hit rate of the full collection: about 9.3%. Calls come from the whole dose curve; as a rule, active = well fitted curve in the direction sought with a large enough effect; inconclusive = small, poorly fitted or top-dose-only effect, or another doubt; inactive = no such curve, though single readings can be large; an effect the other way counts as inactive or inconclusive. Potency is the fitted concentration of half-maximal effect.

Cc1ccc(Sc2cc(C)nc(-c3ccccn3)n2)cc1 was read as NPC1 promoter act 20.5%, Rab9 prom act 4.6%, FLuc counter 16.9µM*, ELG1 genotoxic 5.9% and ELG1 DNA repair inconclusive.
CCCCN(C(=O)CCC(=O)Nc1cc(C)on1)C(C(=O)NC1CCCC1)c1cccc(OC)c1 (stereo unspecified) was read as NPC1 promoter act -3.3%, Rab9 prom act -4.8%, FLuc counter -0.4%, ELG1 genotoxic -0.1% and ELG1 DNA repair -19.7%.
Screening O=C(O)/C=C/C(=O)c1ccc2c(c1)CCc1ccccc1-2 returned NPC1 promoter act 26.1%, Rab9 prom act inconclusive, FLuc counter 23.9µM*, ELG1 genotoxic -10.6% and ELG1 DNA repair inconclusive.
Screening Cc1ccc(C(=O)/C=C/c2ccc(F)cc2)o1 returned SMN2 splice enh 3.7%, NPC1 promoter act 3.0%, Rab9 prom act 10.5%, FLuc counter 1.51µM*, ELG1 genotoxic inconclusive and ELG1 DNA repair inconclusive.
Screening NS(=O)(=O)c1ccc(N/C=C\C(=O)c2ccncc2)cc1 returned NPC1 promoter act 9.0%, Rab9 prom act -2.4%, FLuc counter -11.5%, ELG1 genotoxic 1.7% and ELG1 DNA repair inconclusive.
For COc1ccccc1NC(=O)CN(Cc1ccco1)C(=O)c1ccc(N2CCCC2=O)cc1 the results were ELG1 genotoxic 1.0% and ELG1 DNA repair inconclusive.
`CC(/C=N/NC(=O)c1cc(C(C)(C)C)[nH]n1)=C\c1ccccc1` gave SMN2 splice enh 16.0%, NPC1 promoter act -1.5%, Rab9 prom act -0.6%, FLuc counter inconclusive, ELG1 genotoxic -3.2% and ELG1 DNA repair -24.2%.
For CC1CCCCN1c1c(S(=O)(=O)c2ccc(Cl)cc2)cnc2ccccc12 (stereo unspecified) the results were SMN2 splice enh -31.1% and FLuc counter -2.0%.
Screening Cc1ccc2oc(=O)n(CCCOc3ccccc3)c2c1 returned SMN2 splice enh -2.5%, NPC1 promoter act inconclusive, Rab9 prom act inconclusive, FLuc counter 23.9µM*, ELG1 genotoxic inconclusive and ELG1 DNA repair inconclusive.
Screening CSc1nnc(CNS(=O)(=O)c2ccc(Cl)cc2)n1C returned SMN2 splice enh 4.3%, NPC1 promoter act 0.1%, Rab9 prom act 9.2%, FLuc counter 2.7%, ELG1 genotoxic -1.9% and ELG1 DNA repair 0.1%.
`Cc1ccc(S(=O)(=O)NC(=O)Nc2c(C)cccc2C)cc1` gave NPC1 promoter act -2.0%, Rab9 prom act -2.7%, FLuc counter 0.0%, ELG1 genotoxic 2.2% and ELG1 DNA repair 6.9%.
Screening O=C(CN1C(=O)CCn2nc(-c3ccccc3)cc21)NCc1ccc(F)cc1 returned FLuc counter -2.5%.
For COc1ccccc1CNC(=O)c1ccc2c(=O)n3c(nc2c1)CCCCC3 the results were NPC1 promoter act 2.1%, Rab9 prom act -0.2%, FLuc counter 2.2%, ELG1 genotoxic -8.9% and ELG1 DNA repair -8.6%.
Screening Cn1c(SCC(=O)Nc2cccc(C(=O)O)c2)nnc1-c1cc2cc(Br)ccc2o1 returned NPC1 promoter act 7.4%, Rab9 prom act -1.5%, FLuc counter 2.69µM*, ELG1 genotoxic 0.1% and ELG1 DNA repair 23.8%.
For O=C(/C=C/c1ccc2c(c1)OCO2)Nc1nc2ccc(F)cc2s1 the results were NPC1 promoter act 1.78µM*, Rab9 prom act 1.41µM*, FLuc counter inconclusive, ELG1 genotoxic inconclusive and ELG1 DNA repair inconclusive.
Cc1ccc(/C=N/Nc2cc(C)nc(N3CCOCC3)n2)cc1 was read as NPC1 promoter act -1.5%, Rab9 prom act -1.9%, FLuc counter 2.69µM*, ELG1 genotoxic -2.9% and ELG1 DNA repair inconclusive.
`CCCc1cc(=O)[nH]c(SCc2cc(C(=O)OC)c(C)o2)n1` gave SMN2 splice enh -3.4%, NPC1 promoter act 1.1%, Rab9 prom act -2.0%, FLuc counter -1.4%, ELG1 genotoxic 2.3% and ELG1 DNA repair 8.6%.
`CC(=O)c1ccc(NC(=O)Nc2ccc3c(c2)N(C)C(=O)CS3)cc1` gave SMN2 splice enh -20.3%, NPC1 promoter act -0.5%, Rab9 prom act 16.2%, FLuc counter 23.9µM*, ELG1 genotoxic -13.2% and ELG1 DNA repair 18.4µM*.
Cc1nn(CCOc2cccc(Br)c2)c(C)c1[N+](=O)[O-] was read as SMN2 splice enh -9.2%, NPC1 promoter act -5.6%, Rab9 prom act 0.5%, FLuc counter -1.0%, ELG1 genotoxic 0.1% and ELG1 DNA repair inconclusive.
Screening Cc1cc(C)nc(NC(=O)CSc2nc3ccccc3s2)n1 returned SMN2 splice enh 6.2%, NPC1 promoter act inconclusive, Rab9 prom act 3.16µM*, FLuc counter 12µM*, ELG1 genotoxic 5.8µM* and ELG1 DNA repair inconclusive.
For Cc1nonc1C(=O)N/N=C/c1cccc(O)c1 the results were SMN2 splice enh 0.2%, NPC1 promoter act 2.5%, Rab9 prom act 0.6%, FLuc counter 12µM*, ELG1 genotoxic 4.2% and ELG1 DNA repair 13.6%.
Screening CCSc1nnc(NC(=O)c2cccs2)s1 returned SMN2 splice enh 22.4%, NPC1 promoter act inconclusive, Rab9 prom act inconclusive, FLuc counter 19µM*, ELG1 genotoxic -15.1% and ELG1 DNA repair inconclusive.
`COc1ccc(-c2noc(CCC(=O)NC3CCCCCC3)n2)cc1` gave NPC1 promoter act -2.1%, Rab9 prom act 1.3%, FLuc counter inconclusive, ELG1 genotoxic -1.8% and ELG1 DNA repair -0.2%.
Screening Cc1cc(NC(=O)n2ncc3c(C)cccc32)ccc1Br returned FLuc counter -1.7%.
For C/C(=N\NC(=O)c1ccc(F)cc1)c1ccccn1 the results were NPC1 promoter act inconclusive, Rab9 prom act -31.5%, FLuc counter 8.49µM*, ELG1 genotoxic 5.17µM* and ELG1 DNA repair inconclusive.
`Cc1ccc(S(C)(=O)=O)cc1C(=O)Nc1cccc(S(=O)(=O)N2CCCCCC2)c1` gave NPC1 promoter act -2.0%, Rab9 prom act -0.1%, ELG1 genotoxic -4.8% and ELG1 DNA repair 11.6µM*.
Screening Fc1ccc(CO/N=C2\CCCc3nonc32)cc1 returned SMN2 splice enh 20.7%, NPC1 promoter act 13.9%, Rab9 prom act 27.9%, FLuc counter inconclusive, ELG1 genotoxic -2.7% and ELG1 DNA repair inconclusive.
